High-throughput results as filed in PubChem.
L3MBTL1 inh: blocks human L3MBTL1; Q9Y468; AlphaScreen L3MBTL1–H3K9me1 peptide binding; Potency, µM (highest dose often 57.1 µM), for inactives: at the highest dose activity, negative = inhibition, hits mostly inhibitors; 230,000 tested, 0.66% active; AID 485360; also: potency is read from the fitted curve at half-maximal effect; % is scaled to controls: 0 for no effect and ±100 for the full control effect; nearly all actives have a fitted effect of over 60% in size
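L3MBTL1 (50 nM) pre-complexed 30 min with biotinylated H3(1-15)K9me1 peptide (75 nM), then compounds added for 30 min at room temperature; AlphaScreen streptavidin donor/nickel chelate acceptor beads (10 ug/mL final) read after 30 min dark incubation.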
HP1b chromo inh: HP1-beta chromodomain-methylated histone interaction inhibition. P83916. AlphaScreen HP1-beta / biotin-H3K9me3 peptide binding. Potency, µM (series often up to 114 µM), without a hit: at the highest dose activity change, negative = inhibition, usual class: inhibitors. 390,000 tested, 0.56% active; also: potency is read from the fitted curve at half-maximal effect; nearly all actives have a fitted effect of over 70% in size
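AlphaScreen: HP1-beta (50 nM) preformed 30 min with biotin-H3(1-18)K9me3 peptide (50 nM) in PBS pH 7.4, 0.01% Tween-20. Compound added for 30 min at RT, then streptavidin donor/nickel chelate acceptor beads (10 ug/mL) for 30 min.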
BAZ2B block: BAZ2B (human) inhibition; Q9UIF8; AlphaScreen BAZ2B-H3K14Ac peptide displacement; Potency, µM (series often up to 114 µM), for the others: at the top dose activity change, negative = inhibition, usual class: inhibitors; 360,000 tested, 4.4% active; AID 504333; also: potency is read from the fitted curve at half-maximal effect; % is scaled to controls: 0 for no effect and ±100 for the full control effect; nearly all actives have a fitted effect of over 60% in size
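AlphaScreen luminescence quantifies BAZ2B engagement of H3K14Ac peptide; the protein and biotinylated peptide are both at 50 nM final, buffer PBS pH 7.4 with 0.01% Tween-20, all steps at room temperature.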
JMJD2A Tudor: blocks the human JMJD2A Tudor domain. O75164. AlphaScreen JMJD2A-Tudor / H3K4me3 peptide binding. Potency, µM (doses to about 114 µM), for the others: at the highest dose activity change, negative = inhibition, usual class: inhibitors. 390,000 tested, 4.4% active. AID 504339; also: potency is read from the fitted curve at half-maximal effect; % is scaled to controls: 0 for no effect and ±100 for the full control effect; nearly all actives have a fitted effect of over 50% in size
JMJD2E inh: inhibitors of human JMJD2E histone demethylase; JMJD2E catalytic domain, FDH-coupled NADH fluorescence (FDH is formaldehyde dehydrogenase); Potency, µM (highest dose often 57.1 µM), for the others: at the highest dose activity change, negative = inhibition, actives largely listed as inhibitors; 230,000 tested, 1.6% active; active = well fitted inhibition curve with a large enough effect, not every such curve was filed as active; inconclusive = small, poorly fitted or top-dose-only effect, or another doubt; inactive = no such curve, though single readings can be large or run the other way;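 also: potency is read from the fitted curve at half-maximal effect; 0% = wells with enzyme and -100% = buffer wells without enzyme; nearly all actives have a fitted effect of over 50% in size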
PI5P4Ka inh: PI5P4K alpha (human) kinase inhibition; P48426; PI5P4Kalpha enzyme, ADP-Glo luminescence, 60 min; active compounds read low; 330,000 tested, 1.2% active; max response, %; active = max response of -50% or lower; inconclusive = between -30% and -50%; inactive = -30% or higher; also: value at the top dose of about 77 µM; % is scaled to controls: 0 for no effect and ±100 for the full control effect
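ADP-Glo luminescence end-point read after a 60 min room-temperature kinase reaction of PI5P4Kalpha plus substrate, initiated with ATP at 5 microM final. Buffer: 0.038 M HEPES pH 7.4, EGTA, 0.1% CHAPS, 5% DMSO.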
Starred values were filed as active, the others as inactive; ? = inconclusive; nt = no result shown; ! = not active in a repeat; [ ] = remark or other dose. A selection: hits, their analogues and other compounds. The true share with any hit is near 5.7%. Unless noted, calls follow the shape of the dose curve; as a rule, active = well fitted inhibition curve with a large enough effect; inconclusive = small, poorly fitted or top-dose-only effect; inactive = no such curve, though single readings can be large or run the other way.

SMILES	L3MBTL1 inh	HP1b chromo inh	BAZ2B block	JMJD2A Tudor	JMJD2E inh	PI5P4Ka inh
C#CCOCCOCCOCCNc1nc(N2CCN(C(=O)C([C@@H](C)CC)n3cc(C(N)CO)nn3)CC2)nc(N2CCN(C(=O)C([C@@H](C)CC)n3cc(C(N)COC(=O)C(F)(F)F)nn3)CC2)n1 (some centres not stated)	nt	21.1%	nt	79.4µM*	nt	-2.5
Cc1ccc(/C=C2/SC(=S)N(C3CCCCC3)C2=O)o1	nt	-13.6%[57 µM]	?	-31.7%	nt	2.4
O=C(NN=C1CCN(Cc2ccccc2)CC1)c1ccccc1	-10.7%	-17.3%	-7.2%	7.94µM*	14.1%	-1.1
COCCn1nnnc1CN1CCC(O)(c2cccc(C(F)(F)F)c2)CC1	3.9%	23.3%	-15.1%	-16.3%	-9.9%	nt
NNc1nc2sc3c(c2c(=O)n1Cc1ccccc1)CCC3	-30.0%	-17.7%	-22.5%	-31.7%	-27.9%	-74.3*
Nc1ccc(N2CCCCC2)cc1N1CCCCC1	?	?	35.5µM*	28.2µM*	-12.4%	4.8
CCOC(=O)/C(C#N)=C1\C(=O)N(Cc2ccccc2)c2ccccc21	-10.1%	14.1µM*	35.5µM*	20µM*	2.1%	-14.1
CC1NC(=O)NC1CCCCCC(=O)Nc1ccc(F)cc1 (configuration not stated)	nt	?	-1.4%	0.316µM*	-8.7%	2.4
O=[N+]([O-])c1ccc(Cl)c(/C=N/N2CCN(Cc3ccccc3)CC2)c1	-15.3%	28.6%	10µM*	5.3%	-5.7%	2.1
COc1ccc(-c2cnnc(N/N=C/c3ccc(O)c(O)c3)n2)cc1	?	-32.9%	44.7µM*	39.8µM*	25.1µM*	-14.4
CCOc1ccc(NC(=O)c2ccc3c(c2)N(Cc2ccc(F)cc2)C(=O)CS3=O)cc1 (configuration not stated)	-1.8%	45.2%	-24.0%	-12.7%	-6.3%	-5.4
CCn1c(SCC(=O)Nc2cc(NC(C)=O)ccc2OC)nnc1-c1ccncc1	2.7%	nt	11.0%	nt	15.9%	nt
O=[N+]([O-])c1ccc(/C=N/N2CCN(Cc3ccccc3)CC2)cc1	?	?	12.6µM*	44.7µM*	nt	6.9
COc1cc(/C=C(\C(=O)O)c2ccc(S(=O)(=O)N3CCCC3)s2)cc(OC)c1	-16.1%	11.0%	-38.9%	-16.2%	nt	?
O=C(NCc1ccc(Cl)cc1)c1cnc2sc(N3CCOCC3)nn2c1=O	nt	-0.1%	3.8%	-16.9%	nt	nt
CC(C)NC(=O)C(c1ccccc1)N1Cc2ccccc2C1=O (configuration not stated)	nt	25.2%	4.8%	-9.9%	nt	nt
CCN1C(=O)/C(=C\C(=O)c2cccs2)c2cc(Br)ccc21	-12.6%	22.4µM*	15.8µM*	28.2µM*	-6.7%	2.6
O=C(NCc1ccco1)c1ccc(Cn2c(SCc3ccccc3)nc3cccnc32)cc1	nt	12.5%	-21.3%	-35.6%	nt	nt
COc1ccc(-c2csc3ncnc(N4CCN(S(=O)(=O)c5ccc(C(C)=O)cc5)CC4)c23)cc1	-5.8%	17.9%	3.2%	-7.6%	nt	-8.1
CN(CC1CCCO1)S(=O)(=O)c1ccc(C(=O)Nc2nnc(-c3ccccc3)o2)cc1 (configuration not stated)	nt	43.2%	?	-9.6%	nt	-14.3
O=S1(=O)N=C(Oc2cccc(Cl)c2)c2ccccc21	nt	nt	nt	-35.4%[162 µM]	nt	nt
O=[N+]([O-])c1cccc(Cl)c1N1CCOCC1	-0.8%	-11.8%	-9.2%	-21.4%	-1.4%	-4.6
CC(SC1=Nc2ccccc2C2CC=NN12)C(=O)NC1(C#N)CCCCC1 (configuration not stated)	-13.0%	30.1%	2.7%	-13.1%	nt	2.6
CN(C(=O)CSc1nc(-c2ccccc2)cn1N)C(c1ccccc1)c1ccccc1	nt	-25.7%	44.7µM*	?	-7.5%	nt
CNc1sc(C(=O)c2ccccc2F)c(N)c1-c1nc2ccccc2s1	nt	?	39.8µM*	50.1µM*	6.8%	2.2
SMILES	L3MBTL1 inh	HP1b chromo inh	BAZ2B block	JMJD2A Tudor	JMJD2E inh	PI5P4Ka inh
Cc1cccc(C#Cc2ccccc2)n1	4.1%	54.6%	-8.2%	?	12.6µM*!	-12.4
O=C1CCC2=C1C(c1ccccc1Cl)N=C(Nc1nc3ccccc3o1)N2 (configuration not stated)	nt	nt	nt	-23.4%	nt	nt
O=[N+]([O-])c1ccc(N=Nc2c(Cl)cc(O)cc2Cl)cc1	nt	12.6µM*	8.91µM*	11.2µM*	13.2%	-5.5
N#Cc1nc(-c2ccc(Cl)cc2)oc1NCc1ccco1	nt	-30.6%	-30.8%	-7.6%[11.4 µM]	?	-6.3
CCN(CC)C(=O)C1CCN(Cc2ccc(OCc3ccccc3)c(OC)c2)CC1	7.3%	?	56.2µM*	11.2µM*	nt	-1.3
C/C(=N\Nc1ccc(C(=O)O)cc1)c1ccc2c(c1)Nc1ccccc1S2	28.2µM*	?	50.1µM*	?	?	?
O=C(Cc1ccccc1)NNC(=S)NC(=O)c1cccnc1	-1.3%	17.5%	5.1%	25.1µM*	-6.2%	-4.3
CC(=O)C1=C(C)NC2=C(C(=O)c3ccccc32)C1c1ccccc1 (configuration not stated)	nt	?	?	?	-13.2%	-2.1
CCOc1ccccc1N1CCN(c2nc(N)c(C#N)c(CC#N)c2C#N)CC1	1.1%[11.4 µM]	6.2%	?	-30.0%	?	-67.1*
Cc1ccc(S(=O)(=O)N2CCOCC2)cc1C(=O)Nc1nc(-c2cccnc2)cs1	-6.9%	1.1%	-1.2%	-20.9%	-1.1%	nt
CC(=O)CCc1ccc(OCC(O)CNCCOc2ccc(C)cc2)cc1 (configuration not stated)	nt	12.3%	0.1%	-13.0%	nt	7.0
COc1cc(C(C)=O)ccc1OCc1nnc(-c2ccccc2Br)o1	nt	53.7%	-5.6%	-4.9%	nt	-7.0
CCOC(=O)COc1ccc(S(=O)(=O)N2CCN(c3ccc(OC)cc3)CC2)cc1	-16.5%	-16.1%	-5.0%	28.2µM*	8.8%	-9.3
O=C(CNC(=O)c1ccccc1F)OCc1nc2ccccc2s1	-0.6%	44.8%	-1.7%	4.5%	-18.6%	-7.4
CCOc1ccc(-n2c(=O)c3sccc3n(Cc3cccc([N+](=O)[O-])c3)c2=O)cc1	22.3%	30.6%	-15.0%	-15.7%	10.1%	2.6
O=C(N/N=C/c1ccncc1)c1ccccn1	nt	40.5%	50.1µM*	0.0%	nt	-2.0
O=C(c1cc2ccccc2oc1=O)N1CCN(c2ccc(F)cc2)CC1	nt	34.2%	-1.1%[57.1 µM]	-9.3%	nt	nt
CCOC(=O)N1CCC2(CC1)C(C#N)=C(N)Oc1c2c(C)nn1-c1cccc(Cl)c1	-1.2%	-11.0%	50.1µM*	?	?	nt
COc1ccc(N=N/C(=C\O)C(=O)c2ccco2)cc1	-4.3%	-26.0%	39.8µM*	-11.3%[11.4 µM]	-0.8%	-8.8
